Assay results taken from the supplement of paper PMC9492666.
Structures can show the parent of a compound that is named as a salt.

Key:
HCC1937 = assay: relative cell viability, compound + RSL3, vs DMSO (fraction of DMSO control); higher = less growth inhibition; conditions: 72 h
MDA-MB-231 = assay: as above; conditions: 72 h
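Also: breast cancer cell viability read out with the CCK-8 kit after co-treatment of each compound with the ferroptosis inducer RSL3.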

| Compound | relative cell viability (HCC1937) | relative cell viability (MDA-MB-231) |
| --- | --- | --- |
| CCN(CC)c1ccc(C=NNC(=O)c2ccncc2)c(O)c1 + COC(=O)c1ccc([C@H]2c3[nH]c4ccccc4c3C[C@H](C(=O)OC)N2C(=O)CCl)cc1 [RSL3] | 0.265 | 0.611 |
| Cc1coc2c1C(=O)C(=O)c1c-2ccc2c(C)cccc12 [Tanshinone I] + COC(=O)c1ccc([C@H]2c3[nH]c4ccccc4c3C[C@H](C(=O)OC)N2C(=O)CCl)cc1 [RSL3] | 0.218 | 0.305 |
| CCOC(=O)c1c(NC(=O)CN2CCN(C(=O)c3ccco3)CC2)sc2c1CCC2 + COC(=O)c1ccc([C@H]2c3[nH]c4ccccc4c3C[C@H](C(=O)OC)N2C(=O)CCl)cc1 [RSL3] | 0.384 | 0.476 |
| O=S(=O)(c1ccccc1)N(CC(F)(F)F)c1ccc(C(O)(C(F)(F)F)C(F)(F)F)cc1 + COC(=O)c1ccc([C@H]2c3[nH]c4ccccc4c3C[C@H](C(=O)OC)N2C(=O)CCl)cc1 [RSL3] | 0.36 | 0.638 |
| CC(C)(O)c1ccccc1CC[C@@H](SCC1(CC(=O)O)CC1)c1cccc(/C=C/c2ccc3ccc(Cl)cc3n2)c1 [Montelukast] + COC(=O)c1ccc([C@H]2c3[nH]c4ccccc4c3C[C@H](C(=O)OC)N2C(=O)CCl)cc1 [RSL3] | 0.589 | 0.484 |
| CC(C)c1c(C(=O)Nc2ccccc2)c(-c2ccccc2)c(-c2ccc(F)cc2)n1CC[C@@H](O)C[C@@H](O)CC(=O)O [Atorvastatin Calcium] + COC(=O)c1ccc([C@H]2c3[nH]c4ccccc4c3C[C@H](C(=O)OC)N2C(=O)CCl)cc1 [RSL3] | 0.571 | 0.385 |
| NC(N)=NN=Cc1cccc(Cl)c1Cl [Raphin1] + COC(=O)c1ccc([C@H]2c3[nH]c4ccccc4c3C[C@H](C(=O)OC)N2C(=O)CCl)cc1 [RSL3] | 0.289 | 0.626 |
| O=C(O)c1cccc(N=Nc2c(O)[nH]c3ccc(S(=O)(=O)NCc4ccc(F)cc4)cc23)c1 + COC(=O)c1ccc([C@H]2c3[nH]c4ccccc4c3C[C@H](C(=O)OC)N2C(=O)CCl)cc1 [RSL3] | 0.516 | 0.611 |
| O=C(O)Cn1nnc(-c2cc(N3CCC(Oc4cc(F)ccc4Br)CC3)no2)n1 + COC(=O)c1ccc([C@H]2c3[nH]c4ccccc4c3C[C@H](C(=O)OC)N2C(=O)CCl)cc1 [RSL3] | 0.428 | 0.632 |
| N=C(N)NCCC(=O)O [3-Guanidinopropionic Acid] + COC(=O)c1ccc([C@H]2c3[nH]c4ccccc4c3C[C@H](C(=O)OC)N2C(=O)CCl)cc1 [RSL3] | 0.509 | 0.659 |
| CCc1c(-c2ccccc2)c(-c2ccccc2)nn1-c1ccccc1-c1cccc(OCC(=O)O)c1 + COC(=O)c1ccc([C@H]2c3[nH]c4ccccc4c3C[C@H](C(=O)OC)N2C(=O)CCl)cc1 [RSL3] | 0.503 | 0.741 |
| O=c1c(-c2ccc(O)cc2)coc2cc(O)ccc12 [Daidzein] + COC(=O)c1ccc([C@H]2c3[nH]c4ccccc4c3C[C@H](C(=O)OC)N2C(=O)CCl)cc1 [RSL3] | 0.865 | 0.608 |
| CC(C)(CCCCCC(O)CCCCCC(C)(C)C(=O)O)C(=O)O + COC(=O)c1ccc([C@H]2c3[nH]c4ccccc4c3C[C@H](C(=O)OC)N2C(=O)CCl)cc1 [RSL3] | 0.288 | 0.337 |
| COc1cc(O)c2c(c1)O[C@H](c1ccc(O)cc1)CC2=O [Sakuranetin] + COC(=O)c1ccc([C@H]2c3[nH]c4ccccc4c3C[C@H](C(=O)OC)N2C(=O)CCl)cc1 [RSL3] | 0.362 | 0.645 |
| COc1ccc(-c2cc(=O)c3c(O)c(OC)c(OC)c(OC)c3o2)cc1OC + COC(=O)c1ccc([C@H]2c3[nH]c4ccccc4c3C[C@H](C(=O)OC)N2C(=O)CCl)cc1 [RSL3] | 0.343 | 0.501 |
| Cc1c2c(=O)n(-c3ccccc3Cl)[nH]c2cc(=O)n1Cc1ccccn1 + COC(=O)c1ccc([C@H]2c3[nH]c4ccccc4c3C[C@H](C(=O)OC)N2C(=O)CCl)cc1 [RSL3] | 0.452 | 0.626 |
| Cc1cc(N2C[C@@H](C)N[C@@H](C)C2)ncc1-c1ccc(-c2nc3c(ccn3C)c(=O)[nH]2)cc1 + COC(=O)c1ccc([C@H]2c3[nH]c4ccccc4c3C[C@H](C(=O)OC)N2C(=O)CCl)cc1 [RSL3] | 0.496 | 0.682 |
| COc1ccc2c(c1)c(CC(=O)O)c(C)n2C(=O)c1ccc(Cl)cc1 [Indometacin] + COC(=O)c1ccc([C@H]2c3[nH]c4ccccc4c3C[C@H](C(=O)OC)N2C(=O)CCl)cc1 [RSL3] | 1.01 | 0.61 |
| CC(=O)c1c(C)cc2cccc(O)c2c1O [Nepodin] + COC(=O)c1ccc([C@H]2c3[nH]c4ccccc4c3C[C@H](C(=O)OC)N2C(=O)CCl)cc1 [RSL3] | 0.404 | 0.56 |

| Compound | relative cell viability (HCC1937) | relative cell viability (MDA-MB-231) |
| --- | --- | --- |
| CC(C)n1c(/C=C/C(O)CC(O)CC(=O)O)c(-c2ccc(F)cc2)c2ccccc21 (centres undefined) [Fluvastatin sodium salt] + COC(=O)c1ccc([C@H]2c3[nH]c4ccccc4c3C[C@H](C(=O)OC)N2C(=O)CCl)cc1 [RSL3] | 0.504 | 0.547 |
| CCOC(=O)N1c2ccc(C(F)(F)F)cc2[C@@H](N(Cc2cc(C(F)(F)F)cc(C(F)(F)F)c2)C(=O)OC)C[C@H]1CC [Torcetrapib] + COC(=O)c1ccc([C@H]2c3[nH]c4ccccc4c3C[C@H](C(=O)OC)N2C(=O)CCl)cc1 [RSL3] | 0.642 | 0.458 |
| CC[C@H](C)C(=O)O[C@H]1C[C@@H](C)C=C2C=C[C@H](C)[C@H](CC[C@@H]3C[C@@H](O)CC(=O)O3)[C@H]21 [Lovastatin] + COC(=O)c1ccc([C@H]2c3[nH]c4ccccc4c3C[C@H](C(=O)OC)N2C(=O)CCl)cc1 [RSL3] | 0.867 | 0.491 |
| CC(O)(CC(=O)O)CC(=O)O [Meglutol] + COC(=O)c1ccc([C@H]2c3[nH]c4ccccc4c3C[C@H](C(=O)OC)N2C(=O)CCl)cc1 [RSL3] | 0.443 | 0.613 |
| C[N+](C)(C)CC(O)CC(=O)[O-] (stereo not drawn) [L(-)-Carnitine] + COC(=O)c1ccc([C@H]2c3[nH]c4ccccc4c3C[C@H](C(=O)OC)N2C(=O)CCl)cc1 [RSL3] | 0.621 | 0.523 |
| COc1cc(N2CCN(C)CC2)ccc1Nc1ncc2c(n1)N(C1CCC1)C(=O)N(c1c(C)cccc1C)C2 + COC(=O)c1ccc([C@H]2c3[nH]c4ccccc4c3C[C@H](C(=O)OC)N2C(=O)CCl)cc1 [RSL3] | 0.334 | 0.747 |
| O=c1cc(-c2ccc(O)c(-c3c(O)cc(O)c4c(=O)cc(-c5ccc(O)cc5)oc34)c2)oc2cc(O)cc(O)c12 [Amentoflavone] + COC(=O)c1ccc([C@H]2c3[nH]c4ccccc4c3C[C@H](C(=O)OC)N2C(=O)CCl)cc1 [RSL3] | 0.318 | 0.496 |
| Cc1nc2c([nH]1)c(=O)n(C)c(=O)n2Cc1ccco1 [Furafylline] + COC(=O)c1ccc([C@H]2c3[nH]c4ccccc4c3C[C@H](C(=O)OC)N2C(=O)CCl)cc1 [RSL3] | 0.399 | 0.596 |
| CCN(CC)CCN(Cc1ccc(-c2ccc(C(F)(F)F)cc2)cc1)C(=O)Cn1c(SCc2ccc(F)cc2)nc(=O)c2c1CCC2 [Darapladib] + COC(=O)c1ccc([C@H]2c3[nH]c4ccccc4c3C[C@H](C(=O)OC)N2C(=O)CCl)cc1 [RSL3] | 0.0907 | 0.232 |
| C=C(C)[C@@H]1CC[C@]2(C)CC[C@]3(C)[C@H](CC[C@@H]4[C@@]5(C)CCC(=O)C(C)(C)[C@@H]5CC[C@]43C)[C@@H]12 + COC(=O)c1ccc([C@H]2c3[nH]c4ccccc4c3C[C@H](C(=O)OC)N2C(=O)CCl)cc1 [RSL3] | 0.595 | 0.688 |
| O=C(Nc1ccccc1)c1cc([N+](=O)[O-])ccc1Cl + COC(=O)c1ccc([C@H]2c3[nH]c4ccccc4c3C[C@H](C(=O)OC)N2C(=O)CCl)cc1 [RSL3] | 0.805 | 0.705 |
| Cc1cc(SCc2sc(-c3ccc(C(F)(F)F)cc3)nc2C)ccc1OCC(=O)O + COC(=O)c1ccc([C@H]2c3[nH]c4ccccc4c3C[C@H](C(=O)OC)N2C(=O)CCl)cc1 [RSL3] | 0.339 | 0.554 |
| Cc1nc(-c2nc(-c3ccc(OC(F)(F)F)cc3)no2)nn1Cc1cccc(N2CCC(S(C)(=O)=O)CC2)c1 + COC(=O)c1ccc([C@H]2c3[nH]c4ccccc4c3C[C@H](C(=O)OC)N2C(=O)CCl)cc1 [RSL3] | 0.417 | 0.559 |
| O=C(CC(C(=O)O)c1c[nH]c2ccccc12)c1ccc(F)cc1F (centres undefined) [Mitochonic acid 5] + COC(=O)c1ccc([C@H]2c3[nH]c4ccccc4c3C[C@H](C(=O)OC)N2C(=O)CCl)cc1 [RSL3] | 0.636 | 0.769 |
| COCCNC(=O)Nc1ccc2nc(-c3cccs3)c(-c3cccs3)nc2c1 [Ac-CoA Synthase Inhibitor1] + COC(=O)c1ccc([C@H]2c3[nH]c4ccccc4c3C[C@H](C(=O)OC)N2C(=O)CCl)cc1 [RSL3] | 0.594 | 0.566 |
| CC(C)[C@H]1CC[C@H](C(=O)N[C@H](Cc2ccccc2)C(=O)O)CC1 [Nateglinide] + COC(=O)c1ccc([C@H]2c3[nH]c4ccccc4c3C[C@H](C(=O)OC)N2C(=O)CCl)cc1 [RSL3] | 0.594 | 0.487 |
| COc1ccc2c(=O)c(-c3ccccc3)coc2c1 [7-Methoxyisoflavone] + COC(=O)c1ccc([C@H]2c3[nH]c4ccccc4c3C[C@H](C(=O)OC)N2C(=O)CCl)cc1 [RSL3] | 0.396 | 0.419 |
| O=C(O)Cc1cccc(OCCCN(Cc2cccc(C(F)(F)F)c2Cl)CC(c2ccccc2)c2ccccc2)c1 + COC(=O)c1ccc([C@H]2c3[nH]c4ccccc4c3C[C@H](C(=O)OC)N2C(=O)CCl)cc1 [RSL3] | 0.418 | 0.686 |
